# This is a sample that favours compounds with a hit; in the whole collection about 11% have one here.
# IMPase Li cell: IMPase inhibition in cells with lithium potentiation; CHO-M1 cells, IP1 TR-FRET (IP-One), carbachol + lithium; Potency, µM (top dose mostly 59.4 µM), for the others: top-dose activity, negative = IMPase inhibition, most hits filed as inhibitors; 0.35% of 210,000 active; active = well fitted inhibition curve with a large enough effect; inconclusive = small, poorly fitted or top-dose-only effect; inactive = no such curve, though single readings can be large or run the other way;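 note: IP1 builds up when IMPase is blocked and the TR-FRET signal falls; potency is the fitted concentration of half-maximal effect; plate controls were basal vehicle for no effect and high inhibitor control for full effect; nearly all actives have a fitted effect of over 50% in size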
#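 IP1 accumulation measured by competitive TR-FRET in lysed CHO-M1 cells after 30 min compound exposure at 37C, with a small lithium addition to potentiate weak responses. Hill-equation AC50 from ratio and donor-channel data.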
# PNC assembly inh: inhibitors of perinucleolar compartment assembly; PC3M PTB-GFP, PNC prevalence imaging, 16 h; active compounds read low; activity change (PNC), negative = inhibition, % at 10 µM; 3.1% of 140,000 active; AID 2417;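 active = readout at or below -70, meaning at least 70% loss of cells showing the perinucleolar compartment, a nuclear body marking cancer cells; inconclusive = readout between -30 and a set limit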;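 note: plate controls were DMSO wells for no effect and camptothecin positive control wells for full effect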
#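 PC3M cells stably expressing PTB-GFP, 750–1000 cells/well, treated 16 h at 37 °C with compound (23 nl of library stock), in duplicate. After paraformaldehyde fixation and Hoechst stain, imaged at 20x; PNC prevalence scored by image analysis.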
# HPGD block: inhibitors of human 15-hydroxyprostaglandin dehydrogenase (HPGD); P15428; purified HPGD, NADH fluorescence kinetic, PGE2 substrate; Potency, µM, without a hit: at the top dose activity change, negative = inhibition, usual class: inhibitors; 4.3% of 150,000 active; AID 894; note: potency is the fitted concentration of half-maximal effect
#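 NADH formation kinetics: reaction with 30 uM PGE2 and 1 mM NAD+ (final), 20 nM enzyme, Tris-HCl pH 8 with Tween 20, after 15 min compound preincubation at room temperature. Fluorescence change, last versus first of five reads.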
# ALDH1A1 block: blocks purified human ALDH1A1 activity | P00352 | Purified ALDH1A1, NADH fluorescence, propionaldehyde substrate | Potency, µM (doses to about 75.3 µM), without a hit: at the highest dose activity, negative = inhibition, hits mostly inhibitors | 7.3% of 220,000 active | AID 1030;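 note: potency is the fitted concentration of half-maximal effect; plate controls were no enzyme wells and a reference inhibitor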
# Target sequence (P00352 whole entry, looked up): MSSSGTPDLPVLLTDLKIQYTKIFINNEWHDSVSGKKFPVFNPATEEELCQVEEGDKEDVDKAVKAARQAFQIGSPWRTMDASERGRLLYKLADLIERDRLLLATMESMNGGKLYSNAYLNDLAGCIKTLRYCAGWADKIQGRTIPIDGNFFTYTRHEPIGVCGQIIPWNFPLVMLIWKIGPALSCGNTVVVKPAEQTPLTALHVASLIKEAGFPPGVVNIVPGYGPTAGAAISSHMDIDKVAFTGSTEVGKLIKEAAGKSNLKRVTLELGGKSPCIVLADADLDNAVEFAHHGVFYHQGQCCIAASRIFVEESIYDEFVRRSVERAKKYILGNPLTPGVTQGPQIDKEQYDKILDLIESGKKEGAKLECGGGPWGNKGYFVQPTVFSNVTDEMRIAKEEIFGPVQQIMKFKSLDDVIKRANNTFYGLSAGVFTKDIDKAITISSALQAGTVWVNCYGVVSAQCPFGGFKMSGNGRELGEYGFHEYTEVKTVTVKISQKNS
# IMPase cell inh: cell-permeable inhibitors of inositol monophosphatase (IMPase) | AID 901 | P97697 | inhibition (IP1 accumulation), % at 46.1 µM | 120,000 tested, under 10 active | CHO-M1 cells, IP1 accumulation, HTRF TR-FRET ratio; active = well fitted curve in the direction sought with a large enough effect in the signal ratio, not every such curve was filed as active; inconclusive = small, poorly fitted or top-dose-only effect, or a change in a side signal; inactive = no such curve, though single readings can be large or run the other way; the % refers to the signal ratio;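 note: cells stimulated with carbachol in lithium chloride buffer; plate controls were DMSO basal wells for no effect and reference inhibitor wells for full effect; higher means more IMPase inhibition seen as more IP1 and lower FRET ratio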
#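 Elevated IP1 in lysates lowers TR-FRET signal (665/620 ratio and 620 channel reported). Cells were CHO-M1, given carbachol (50 uM as added) plus 50mM LiCl, pH 7.4, 30 min, 37C; compounds titrated up to 46 uM; AC50 by Hill equation.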
# * marks the source's active call; other numbers are inactive results; ? = inconclusive; / = not tested or not shown; [ ] = dose if it differs, or a comment. Unless noted, calls come from the whole dose curve; as a rule, active = well fitted inhibition curve with a large enough effect (not every such curve was filed as active); inconclusive = small, poorly fitted or top-dose-only effect, or another doubt; inactive = no such curve, though single readings can be large or run the other way. Unless noted, % is set by controls: 0 for no effect and ±100 for the full control effect.
SMILES,IMPase Li cell,PNC assembly inh,HPGD block,ALDH1A1 block,IMPase cell inh
Cc1cc(OCC(=O)Nc2ccc(-c3nc4cc(Cl)ccc4o3)cc2)cc(C)c1Cl,/,/,/,/,-3
Nn1c(Cc2cccc3ccccc23)nnc1SCc1c(F)cccc1Cl,5%,-23,22µM*,3%,/
COc1cc2c(cc1NC(=O)c1cccnc1)CCCC2,-14%[38.3 µM],0,-2%,28µM*,-8
Cc1ccc(C)c(N2CN(CCC3=CCCCC3)CNC2=S)c1,/,/,/,-5%,/
CC(C)(C)C(=O)[C@H](C(c1ccccc1)N1CCOCC1)N1CCOCC1 (some centres not stated),8%,/,-5%,3%[13.5 µM],/
CN1CCC(OC(=O)c2cccc(Cl)c2)CC1,20%,/,/,5%,/
O=C(Cn1cnc2c(nnn2Cc2ccccc2F)c1=O)NCc1ccco1,-9%[38.3 µM],30,32µM*,-2%,0
CC(=C(CCOP(=O)(O)O)SC(=O)c1ccccc1)N(C=O)Cc1cnc(C)nc1N,-3%,/,-10%,13%,2[20.6 µM]
CN(c1ccccc1)c1ccc(/C=N/N2CCOCC2)cc1,4%,?,-22%,-5%,/
N#Cc1ccccc1NC(=O)CSc1nnc(N)s1,/,/,/,/,3
NNc1ncnc2c1cnn2-c1ccccc1,20%[38.3 µM],?,-20%,18µM*,0
OCCOCCOc1cccc2[nH]ccc12,7%,/,/,13%,/
Cc1nn(-c2ccccc2)c(C)c1C(=O)Oc1ccccc1,/,/,/,-5%,/
COc1ccc(C(=O)C2CCCN(C(=O)c3cc(C(C)C)no3)C2)cc1F (configuration not stated),11%,/,/,1.6µM*,/
COc1ccc2nc(NC3=NCCC3)sc2c1,0%[38.3 µM],65,-8%,8%,0
CCOC(=O)N1CCC(NC(=O)C2CCN(C(=O)c3cc4oc(C)cc4n3Cc3c(F)cccc3Cl)CC2)CC1,15%,/,/,20µM*,/
Cc1ccc2c(CN3CCN(Cc4ccc5c(c4)OCO5)CC3)cc(=O)oc2c1C,37%[38.3 µM],?,-18%,25µM*,-3
Cc1ccc(-c2nn(C)c(=O)c3ccccc23)cc1S(=O)(=O)NCCN1CCOCC1,4%[38.3 µM],?,?,-4%,1
CCOc1ccc(OCC)c(NS(=O)(=O)c2ccc3c(c2)CCN3C(=O)C2CCC2)c1,25%[38.3 µM],-85*,-4%,7%,-2
Cc1ccccc1-n1c(-c2csc3ccccc23)n[nH]c1=S,1%,?,16µM*,22µM*,/
COc1ccc(CN2C(=O)NC3(CCOc4ccccc43)C2=O)cc1F (configuration not stated),-2%,-80*,-4%,-14%,6
CCc1ccc(C2c3c(oc4ccc(C)cc4c3=O)C(=O)N2c2nc(C)c(C)s2)cc1 (configuration not stated),/,/,/,/,8
COc1ccccc1NC(=O)c1ccc(-c2ccccc2[N+](=O)[O-])o1,16%,/,/,7.9µM*,/
CCNC(=O)/C(C#N)=C/c1c(N(Cc2ccccc2)Cc2ccccc2)nc2ccccn2c1=O,8%,-22,-8%,16µM*,18
O=C(CSc1nnc2n(C3CCCC3)c(=O)c3ccccc3n12)N1CCCCCC1,30%[38.3 µM],-15,-9%,?,-1
SMILES,IMPase Li cell,PNC assembly inh,HPGD block,ALDH1A1 block,IMPase cell inh
CCn1nc(C)cc1C(=O)N1CCCC(C(=O)c2ccc3ccccc3c2)C1 (configuration not stated),9%,/,/,?,/
C/C=C/C=C/C(=O)Nc1nccs1,1%,-116*,-21%,-8%,/
CC(C)(CNc1ccc([N+](=O)[O-])cc1C#N)N1CCOCC1,20%,/,/,2.2µM*,/
CCOC(=O)c1ccc(Nc2nnc(C(C)(C)C)c(=O)[nH]2)cc1,/,19,/,14µM*,3
COc1ccc(-n2c(CN3CCN(c4ccccn4)CC3)nc3ccc([N+](=O)[O-])cc3c2=O)c(OC)c1,10%,/,/,?,/
N#Cc1cc([N+](=O)[O-])ccc1NCCN1CCOCC1,-3%,/,/,-2%,/
C[C@@H]1NC(=O)c2cc([N+](=O)[O-])cc(I)c2NCC[C@@H](C(N)=O)NC(=O)[C@H](CC(N)=O)NC1=O,-6%,-103*,-11%,-5%,/
Cc1cc[n+](-c2[nH]c(=O)sc2/C=N/N=C(\[O-])CCn2c3ccccc3c3ccccc32)cc1,/,/,/,-9%,/
CCOc1ccc(N2C(=O)CC(NCCNc3ccc([N+](=O)[O-])cn3)C2=O)cc1 (configuration not stated),6%,/,/,0.89µM*,/
CC(=O)n1cc([C@H]2C=C(C(=O)O)O[C@@H](OCCCCO)C2)c2ccccc21,-2%,/,/,?,/
CCOc1ccc(S(=O)(=O)NCc2csc(C)n2)cc1,29%[38.3 µM],-91*,-9%,3%,9
O=C(COC(=O)c1cccs1)NCCC1=CCCCC1,-2%,?,18µM*,8%,-2
Cc1ccccc1S(=O)(=O)NCc1cccnc1,2%,36,1%,-6%,/
CSc1nc(N)c2ncn([C@@H]3O[C@@H](COP(=O)(O)OP(=O)(O)O)[C@@H](O)[C@H]3O)c2n1,/,/,/,/,-3
CC(=O)Nc1cc(C(=O)NCc2ccco2)ccc1Sc1ccc(Cl)cc1,-5%,-103*,-10%,?,/
CSc1nc(-c2ccc(Cl)cc2)c(C#N)c(=O)[nH]1,-13%,/,/,3%,/
CCOc1ccc(C(=O)Nc2ccc3oc(-c4ccc5ccccc5c4)nc3c2)cc1,/,/,/,/,-1
Cc1ccccc1OCc1nnc(SCC(=O)Nc2ccc3nc(SCC(=O)Nc4ccccc4)sc3c2)n1C,?,?,-12%,13µM*,/
Cc1ccc(NC(=O)c2cc(C)n(-c3ccccc3)c2C)cc1,14%,?,20µM*,?,5
CCCCc1nc2c(c3c1C[C@H](C)OC3)CN(S(=O)(=O)c1ccccc1C(=O)OC)CC2,7%,/,-8%,6%[13.5 µM],/
Cc1ccccc1-n1c(SC/C(O)=C(\C#N)c2nc3ccccc3[nH]2)nnc1-c1ccncc1,-3%[38.3 µM],-17,-24%,?,1
CC(C)Oc1ccc(C(=O)NC2(C(F)(F)F)NC(=O)N(CCCc3ccccc3)C2=O)cc1 (configuration not stated),12%,20,-20%,9%,/
COc1ccc2sc(N3C(=O)C4CC=C(C)CC4C3=O)nc2c1 (configuration not stated),-9%[38.3 µM],?,-13%,13µM*,0[1.84 µM]
O=c1cc(CN2CCN(S(=O)(=O)c3ccccc3[N+](=O)[O-])CC2)nc2sccn12,-1%,/,/,-9%,/

# Compound activity deposited in PubChem BioAssay by National Center for Advancing Translational Sciences (NCATS).
